Compound activity: PubChem, several laboratories
Platelet DG rel: inhibitors of platelet dense granule secretion, primary screen, cell-based, MLPCN, human platelets; human platelet-rich plasma, SFLLRN dense granule ATP release, luminescence; inhibition, %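 (compounds screened at 7.5 µM in platelet-rich plasma)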; 0.22% of 300,000 active;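 active = mean replicate score, as percent of positive control, at or above 50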
SENP8 block-1: human SENP8 protease inhibitors, primary screen, biochemical, fluorescence, Nedd8 protein substrate, uHTS; inhibition, % at 20 µM; 0.64% of 360,000 active; recombinant SENP8; AID 602440, 2012; in the data active = inhibition mostly above about 40%, no sharp cut-off; inactive = mostly below about 27%
SENP8 block-2: SENP8 protease inhibitors, primary screen, biochemical, luminescence; AID 2540, 2010; inhibition, % at 10 µM; purified SENP8, Z-RLRGG-aminoluciferin cleavage; Sentrin-specific protease 8 (Homo sapiens), Q96LD8; 1.2% of 330,000 active; in the data active = inhibition above about 50%
SENP7 block: SENP7 protease inhibitors, primary screen, biochemical, luminescence, uHTS. recombinant SENP7, Z-RLRGG-aminoluciferin luminescence, 40 min. inhibition, % at 5 µM. 1.5% of 330,000 active. Sentrin-specific protease 7 (Homo sapiens), Q9BQF6. AID 434973, 2010;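 active = inhibition above about 50% at the single test dose, limit read from the data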
HSP90 inh: HSP90 inhibitors, primary screen, cell lysate, luminescence; Heat shock protein HSP 90 (rabbit reticulocyte lysate; luciferase refolding); Rabbit reticulocyte lysate, luciferase refolding luminescence, 3 h; inhibition, % at 5.6 µM; 0.91% of 290,000 active; AID 1789, 2009;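 active = inhibition above the screen-wide mean plus 3 SD, computed separately per campaign, cut at about 16% in these data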;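 also: inhibitors lower the luminescence because luciferase stays unfolded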
SENP6 inh: SENP6 protease inhibitors, primary screen, biochemical, luminescence, uHTS. Sentrin-specific protease 6 (Homo sapiens), Q9GZR1. 1.8% of 330,000 active. Recombinant SENP6 catalytic domain, aminoluciferin luminescence. AID 2599, 2010. inhibition, % at 10 µM;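 active = inhibition above about 50% at the single tested dose, limit read from the data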
Target sequence (Q9GZR1 628-1112 limits assumed): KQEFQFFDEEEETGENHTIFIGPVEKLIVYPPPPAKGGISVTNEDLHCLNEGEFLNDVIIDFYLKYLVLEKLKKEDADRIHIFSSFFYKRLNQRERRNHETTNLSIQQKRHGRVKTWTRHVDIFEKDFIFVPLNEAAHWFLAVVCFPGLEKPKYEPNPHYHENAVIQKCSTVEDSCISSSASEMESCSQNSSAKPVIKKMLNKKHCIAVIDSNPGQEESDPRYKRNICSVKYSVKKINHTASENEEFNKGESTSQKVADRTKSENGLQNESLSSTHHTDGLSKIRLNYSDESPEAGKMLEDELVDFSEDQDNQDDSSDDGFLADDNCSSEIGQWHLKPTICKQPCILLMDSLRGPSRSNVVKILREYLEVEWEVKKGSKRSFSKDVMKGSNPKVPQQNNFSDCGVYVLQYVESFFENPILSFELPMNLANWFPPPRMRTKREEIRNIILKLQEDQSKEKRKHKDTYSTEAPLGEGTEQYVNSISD
SENP8 conf: SENP8 protease inhibitors, retest, confirmation, biochemical, luminescence, single concentration. shares compounds with SENP7 block. Recombinant SENP8, Z-RLRGG-aminoluciferin luminescence, 60 min. inhibition, % at 12.5 µM. 40% of 6,200 active. AID 488912, 2010;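 active = mean inhibition across replicates above about 50%, limit read from the data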
SENP6 conf: SENP6 protease inhibitors, confirmation, biochemical, luminescence, single concentration. shares compounds with SENP7 block. recombinant SENP6, Z-RLRGG-aminoluciferin luminescence. inhibition, % at 12.5 µM. 58% of 6,200 active. AID 488915, 2010
SENP7 confirm: SENP7 protease inhibitors, retest, confirmation, biochemical, luminescence, single concentration | shares compounds with SENP7 block | inhibition, % at 12.5 µM | recombinant SENP7, Z-RLRGG-aminoluciferin luminescence, 40 min | 69% of 6,200 active
Casp3 select: caspase-3 protease inhibitors, confirmation, selectivity assay for SENP inhibitor project, biochemical, single concentration | shares compounds with SENP7 block | purified caspase-3, Z-DEVD-aminoluciferin luminescence, 60 min | inhibition, % at 12.5 µM | 60% of 6,200 active;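 active = mean inhibition above about 50%, limit read from the data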
Target sequence (P42574 28-227 limits assumed): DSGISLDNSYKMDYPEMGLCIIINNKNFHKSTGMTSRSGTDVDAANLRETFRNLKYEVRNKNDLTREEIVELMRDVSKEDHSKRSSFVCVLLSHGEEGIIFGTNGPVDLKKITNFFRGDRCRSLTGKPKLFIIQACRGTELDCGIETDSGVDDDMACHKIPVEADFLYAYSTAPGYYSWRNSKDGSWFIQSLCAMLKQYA
SENP luc ctr: luminescence interference (SENP counter-screen); inhibition, % at 12.5 µM; 39% of 6,200 active; Pre-incubated SENP8/Z-RLRGG-aminoluciferin, luciferase luminescence interference; AID 488919; shares compounds with SENP7 block;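 active = mean inhibition above about 50% when retested at one dose, limit read from the data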
Hits are given with their value; . = inactive; / = no result shown. The list is not random: actives were taken first. Their share in the collection is about 2.8%.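 The calls were made as follows, unless noted: active = mean inhibition above about 50% in the one-dose retest (limit read from the data); inactive = the rest.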

SMILES	Platelet DG rel	SENP8 block-1	SENP8 block-2	SENP7 block	HSP90 inh	SENP6 inh	SENP8 conf	SENP6 conf	SENP7 confirm	Casp3 select	SENP luc ctr
COc1cccc(C(c2c(C)[nH]n(-c3ccccc3)c2=O)c2c(C)[nH]n(-c3ccccc3)c2=O)c1O	.	53.7	.	56.4	/	56.8	.	.	.	.	.
COc1cc(NC(=O)c2cc([N+](=O)[O-])ccc2NC(=O)CN2CCN(c3ccccn3)CC2)cc(OC)c1	.	.	.	.	.	.	/	/	/	/	/
Cc1ccsc1C(=O)Nc1ccc(OCc2ccccc2)cc1	78.9	.	87.5	98.4	.	91.3	.	83.7	100.9	94.8	.
O=C(COC(=O)c1ccc([N+](=O)[O-])s1)Nc1ncc(C(F)(F)F)cc1Cl	.	.	.	.	.	71	.	84	.	.	.
O=C(CCC1CCCC1)c1c(O)c2ccccc2oc1=O	.	.	.	.	.	71	68	68	85	70	.
CC(=O)Oc1ccc2cc(-c3ccccc3)c(=O)oc2c1	.	.	86	85	.	93	.	.	50	.	.
C=C(C)COC(=O)c1ccccc1C(=O)OCC1(C)CO1 (stereo not given)	/	.	/	/	/	/	/	/	/	/	/
COc1ccc(C(=O)Nc2ccccc2C(=O)Nc2cccc(C)n2)cc1	.	.	.	.	.	.	/	/	/	/	/
O=C(CSc1ccc(-c2nc3ccccc3[nH]2)cn1)Nc1ccc(S(=O)(=O)NC2CC2)cc1	.	.	71	72	.	85	82	.	98	56	86
COc1cc(CC(=O)N(C)CC(=O)Nc2cc(C)ccc2C)cc(OC)c1OC	.	.	.	.	.	.	/	/	/	/	/
O=C(Nc1nnc(CCc2ccccc2)s1)c1cccc(F)c1	.	.	.	61	.	.	.	.	.	.	.
O=C(Nc1ccc(F)cc1)c1cc2ccccc2o1	.	.	76	86	.	86	80	82	97	86	64
COc1ccc(C(=O)N2CCC(C)(C(=O)O)C2)c(OC)c1 (stereo not given)	/	.	/	/	/	/	/	/	/	/	/
COc1ccc(/C=C2\SC(=O)N(CC(=O)Nc3ccc(F)cc3)C2=O)cc1O	.	.	.	.	.	.	/	/	/	/	/
Cc1ccc(-c2noc(CSc3ccccc3)n2)cc1	.	.	.	52	.	76	51	60	81	.	.
CC(=O)NN1C(=O)/C(=C\c2ccc(O)cc2)SC1=S	.	.	60	54	.	69	63	61	85	82	74
COc1cc(C)nc(NS(=O)(=O)c2ccccc2Cl)n1	.	.	.	52	.	.	.	.	.	.	.
CCOc1ccc(NC(=O)c2ccc(N)cc2)cc1	.	.	.	.	.	.	/	/	/	/	/
COc1nc(-c2ccc(C)cc2)ccc1-c1noc(-c2ccco2)n1	.	.	.	.	.	.	/	/	/	/	/
Nc1nc2ccccc2n1/N=C/c1ccc(Br)cc1	.	.	67	.	.	76	60	63	90	.	.
O=C(c1ccco1)N1CCN(C(=O)C2CCCN(S(=O)(=O)Cc3ccccc3)C2)CC1 (stereo not given)	.	.	.	.	.	.	/	/	/	/	/
Cc1ccc(N=Nc2c(=O)[nH]n3c(=O)cc(C)[nH]c23)cc1	.	.	54	.	.	76	.	.	60	61	.
Nc1ccc(-c2nc3c(ccc4ccccc43)[nH]2)cc1	.	.	.	.	.	59	.	.	.	.	.
CCCCNC(=O)C1(C)CCN1C(=O)c1cncc(Br)c1 (stereo not given)	/	.	/	/	/	/	/	/	/	/	/
CC12CCC(C(=O)N3CCCCC3)([C@H](Br)C1=O)C2(C)C (stereo not given in full)	.	.	.	.	.	.	/	/	/	/	/
SMILES	Platelet DG rel	SENP8 block-1	SENP8 block-2	SENP7 block	HSP90 inh	SENP6 inh	SENP8 conf	SENP6 conf	SENP7 confirm	Casp3 select	SENP luc ctr
CCOc1ccccc1NC(=O)n1ncc2c(C)cccc21	.	.	.	.	.	.	/	/	/	/	/
CC(NCc1cc(Br)ccc1OCC(=O)NCc1ccccc1)c1ccccc1 (stereo not given)	.	.	.	.	.	.	/	/	/	/	/
c1ccc2nc(-c3nccs3)ccc2c1	.	.	.	.	.	.	/	/	/	/	/
Cc1occc1C(=O)N/N=C/C(Br)=C/c1ccccc1	.	.	84.2	88.5	.	91.6	66.1	91.7	99.0	88.4	.
O=C1c2ccccc2C(=O)N1/N=C/c1ccc(O)c(O)c1	.	.	51	.	.	66	.	.	82	70	64
Cc1ccc([C@@H]2C[C@H]3CN(Cc4cccc(Cl)c4)C(=O)[C@]34CCCN24)o1	.	.	.	.	.	64	.	.	.	.	.
CC(=O)[C@@]1(O)Cc2c(O)c3c(c(O)c2[C@H](O[C@H]2C[C@H](N)[C@H](O)[C@H](C)O2)C1)C(=O)c1ccccc1C3=O	/	.	/	/	/	/	/	/	/	/	/
Cc1ccc(C)c(S(=O)(=O)NCCN2CCOCC2)c1	.	.	.	.	.	.	/	/	/	/	/
COc1ccc(-c2oc3c(OC)c(OC)c(OC)c(O)c3c(=O)c2OC)cc1OC	.	.	.	.	.	.	/	/	/	/	/
O=c1[nH]c(N/N=C\c2ccc3c(c2)OCO3)nc2ccccc12	.	.	.	.	.	56	.	.	.	60	.
CCC(C(=O)NCCN1CCOCC1)n1c2ccccc2c2nc(=O)cc(C)n21 (stereo not given)	.	.	.	.	.	.	/	/	/	/	/
COc1ccc2c(c1)CC/C2=N\NC(=O)c1ccccc1	.	.	.	.	.	.	/	/	/	/	/
CSCCC(NC(=O)OC(C)(C)C)C(=O)Oc1ccc2c(=O)c(-c3ccc4c(c3)OCCO4)coc2c1 (stereo not given)	/	.	.	.	.	62	.	.	58	76	.
N#Cc1sc2nc(-c3ccccc3)cc(-c3ccco3)c2c1N	.	.	93	.	.	86	.	.	.	.	.
CC(C)=CC(=O)Nc1ccc(Br)cc1	.	.	.	54.1	.	.	.	.	83.4	60.9	59.5
COc1ccc(CCNC(=O)[C@@H](NC(=O)N2CC(=O)Nc3ccccc32)C(C)C)cc1OC	.	.	.	.	.	.	/	/	/	/	/
CCOc1ccc(NS(=O)(=O)c2ccc(OCC(=O)N3CCCC3)cc2)cc1	.	.	.	91.2	.	.	.	.	.	.	.
CCNc1nc(-c2ccc(Cl)cc2)cs1	.	.	72	62	.	85	.	71	94	60	69
